The list is not random: actives were taken first. Their share in the collection is about 32%.
CYP2C19 act: human CYP2C19 activators, primary screen, biochemical, luminescence; recombinant CYP2C19, luciferin-H EGE luminescence; stronger effect = higher value; 0 = fully inhibited enzyme, 1 = untreated enzyme; activation factor at 5 µM; 96,000 tested, under 10 active; Cytochrome P450 2C19 (Homo sapiens), P33261; AID 1025, 2008;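 active means activation factor of at least 2 at 5 µM in the primary screen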;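 further: 0 = wells with 2.5 mM tranylcypromine and 1 = vehicle-only wells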
CYP2C19 inh: blockers of cytochrome P450 2C19 activity – biochemical, luminescence, ADME assay, primary screen. P33261. inhibition, % at 5 µM. CYP2C19 Supersomes, luciferin-H EGE luminescence, 30 min. 96,000 tested, 21% active. AID 778, 2007;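 active means CYP2C19 inhibition above a set limit at 5 µM in the primary screen, cut at about 50% in these data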;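 further: plate controls were negative control wells for no effect and 2.5 mM tranylcypromine positive control for full effect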
CYP2C9 inhib: blockers of cytochrome P450 2C9 activity – biochemical, luminescence, ADME assay, primary screen | P11712 | CYP2C9 Supersomes, luciferin-H conversion | inhibition, % at 5 µM | 96,000 tested, 20% active | AID 777, 2007;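 active means blocking of liver enzyme CYP2C9 beyond about 50% at 5 µM, limit read from the data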
Target sequence (P11712 whole entry, looked up): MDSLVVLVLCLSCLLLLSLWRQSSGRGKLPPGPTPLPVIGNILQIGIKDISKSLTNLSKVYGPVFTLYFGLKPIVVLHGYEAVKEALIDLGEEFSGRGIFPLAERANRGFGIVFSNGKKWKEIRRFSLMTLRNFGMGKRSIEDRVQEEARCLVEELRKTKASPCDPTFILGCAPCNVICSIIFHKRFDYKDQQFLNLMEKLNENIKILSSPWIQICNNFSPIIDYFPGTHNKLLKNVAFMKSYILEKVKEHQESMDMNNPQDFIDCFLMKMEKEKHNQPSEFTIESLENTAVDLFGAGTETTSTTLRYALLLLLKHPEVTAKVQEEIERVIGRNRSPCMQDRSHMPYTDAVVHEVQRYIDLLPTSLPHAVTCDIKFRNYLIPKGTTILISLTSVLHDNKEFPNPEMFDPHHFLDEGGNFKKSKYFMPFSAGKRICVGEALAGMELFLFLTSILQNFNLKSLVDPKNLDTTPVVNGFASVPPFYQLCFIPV
PostGolgi ctrl: growth inhibition of yeast control strain, primary screen, counter-screen for post-Golgi transport modulator project | AID 738, 2007 | inhibition, % at 10 µM | 98,000 tested, 5% active | efflux-deficient yeast background strain, growth absorbance A615, 16 h
PostGolgi yeast: phenotypic screen on post-Golgi transport, primary screen; post-Golgi transport phenotypic cell assay; inhibition, % at 10 µM; 98,000 tested, 0.9% active; AID 739, 2007;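 further: yeast cells grown in 1536-well plates; yeast grown about 18 h at 30C before absorbance read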
CYP2C9 activ: human CYP2C9 activators, primary screen, biochemical, luminescence | Cytochrome P450 2C9 (Homo sapiens), P11712 | recombinant CYP2C9, luciferin-H conversion; stronger effect = higher value; factor 1 = untreated enzyme, 0 = blocked | activation factor at 5 µM | 96,000 tested, 1.4% active;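 active means activation factor of 2 or more for CYP2C9 at a 5 µM dose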;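 further: 0 = sulfaphenazole-blocked wells and 1 = vehicle-only wells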
Starred values were filed as active, the others as inactive; . = no result given. Unless noted, no stated cut-off is given here; in the data, active means inhibition above about 30%; inactive means the rest.

SMILES	CYP2C19 act	CYP2C19 inh	CYP2C9 inhib	PostGolgi ctrl	PostGolgi yeast	CYP2C9 activ
COc1ccc(C2OC(=O)CC2C(=O)NC2CCCCCC2)cc1OC (centres undefined)	0.9	10	21	2	-14	0.8
Cc1ccc(SCCNC(=O)CN2C(=O)c3ccccc3S2(=O)=O)cc1	0.4	61*	79*	1	10	0.2
CCC(C)N(NC(C)=O)c1nc(Cl)nc(NC(C)(C)C)n1 (centres undefined)	0.9	7	20	3	3	0.8
CCOCCCn1c(SCC(=O)NC(C)(C)C)nc2ccccc2c1=O	0.9	8	11	7	3	0.9
O=S1(=O)N=C(N2CCc3ccccc3C2)c2ccccc21	0.6	40	-20	8	-8	1.2
CCOCCOCCC(C(=O)OCC)P(=O)(c1ccccc1)c1ccccc1 (centres undefined)	1.1	-7	-12	8	-1	1.1
Cc1ccccc1C(=O)NC(=S)Nc1sc2c(c1C#N)CCC(C)C2 (centres undefined)	0.7	34	63*	7	2	0.4
Cc1nn(C)c(Cl)c1NC(=O)OCc1ccc(F)cc1	0.7	34	14	6	-2	0.9
CC(C)(C)C(=O)Nc1cccc(-c2nc3ccccc3[nH]2)c1	0.5	53*	85*	1	0	0.1
O=C(CC1(O)C(=O)Nc2ccccc21)c1ccc(-n2cccc2)cc1 (centres undefined)	0.9	10	10	31*	-4	0.9
Cc1cc(NC(=O)CCC(=O)N(C2CC2)C2(C(=O)NC3CCCC3)CCC(C)CC2)no1 (centres undefined)	0.4	59*	71*	18	1	0.3
Cc1noc(C)c1COc1cccc(C(=O)Oc2ccc3c(c2)OCO3)c1	0.3	67*	88*	7	5	0.1
COc1cc(CNCc2ccco2)ccc1OCc1ccccc1	0.5	52*	-13	-3	3	1.1
CCCCOC(=O)Cc1c(O)c2ccccc2[nH]c1=O	0.9	5	18	3	32*	0.8
O=S(=O)(Cc1ccccc1)NCc1cccnc1	1	-4	0	-5	16	1
Cc1nn(-c2ccccc2)c(C)c1/C=N/n1c(-c2ccc(C(C)(C)C)cc2)n[nH]c1=S	0.7	34	82*	18	1	0.2
N#Cc1nc(-c2ccco2)oc1NCCCn1ccnc1	0.1	86*	84*	10	-3	0.2
CCS(=O)(=O)N1CCN(C(=O)c2cccnc2)CC1	1	2	-3	-2	2	1
Cn1cc(S(=O)(=O)Nc2cccc(F)c2)c(=O)n(C)c1=O	0.8	20	12	10	7	0.9
CCCCc1ccc(-c2c(C#N)c(N)nc3c2CCCC3)s1	0.8	17	-24	12	-2	1.2
CCOC(=O)/C(C#N)=C/c1cc(C)n(-c2ccc(C)cc2)c1C	0.8	16	55*	19	-2	0.4
CCCCCCC(=O)NC(Nc1ccc(S(N)(=O)=O)cc1)C(Cl)(Cl)Cl (centres undefined)	0.9	10	53*	8	4	0.5
Cc1ccc(OCCn2nc3ccccc3n2)c(C)c1	0.8	16	15	11	-2	0.8
CCN1CCN(S(=O)(=O)c2ccc(Br)s2)CC1	0.8	17	-2	12	5	1
CCOC(=O)N1CCC(NC(=O)C2CCCN(Cc3nc(-c4cccc(Cl)c4)oc3C)C2)CC1 (centres undefined)	0.3	67*	54*	5	-3	0.5
SMILES	CYP2C19 act	CYP2C19 inh	CYP2C9 inhib	PostGolgi ctrl	PostGolgi yeast	CYP2C9 activ
CC(C)C1C(C#N)=C(N)Oc2n[nH]c(-c3ccccc3)c21 (centres undefined)	.	.	.	5	4	.
Cc1cc(Oc2ccccc2)nc2ccc(O)cc12	0.2	80*	-85	24	0	1.9
O=C(NC1CCCC1)C(c1ccccc1)N(C(=O)c1ccno1)c1cccnc1 (centres undefined)	0.6	45	37	25	3	0.6
CS(=O)(=O)N1CCN(Cc2ccc(C(F)(F)F)cc2)CC1	0.6	42	-42	-6	5	1.4
CCOC(=O)c1sc(=S)n(-c2ccc3c(c2)OCO3)c1N	0.4	64*	3	2	8	1
COc1ccccc1C1/C(=C(/O)c2ccc(Cl)cc2)C(=O)C(=O)N1CCN1CCOCC1 (centres undefined)	0.9	6	25	21	-2	0.8
CSc1cc(C)nc(NC(C)=O)n1	1	-2	-1	1	-5	1
CN1CCN(c2oc(-c3cccs3)nc2S(=O)(=O)c2ccccc2)CC1	0.9	14	28	1	-2	0.7
CCC(Sc1ncccc1C(=O)O)C(=O)N1CCCC1 (centres undefined)	.	.	.	2	0	.
CC(C)(C)N1CC(c2nc3ccccc3n2CCOc2ccccc2)CC1=O (centres undefined)	0.4	62*	83*	-2	8	0.2
COc1ccc(NC(=S)NNC(=O)Cn2nc([N+](=O)[O-])cc2C)cc1	1.1	-11	-11	13	-3	1.1
Cc1ccc(Cl)cc1N1CCN(S(C)(=O)=O)CC1	0.5	46	15	-2	0	0.9
CNc1oc(-c2ccc(Cl)cc2)nc1C#N	0.7	32	10	7	-1	0.9
O=C(CSc1nccc(-c2ccc(Br)cc2)n1)NCCc1ccccc1	0.4	62*	47	11	29	0.5
CCOC(=O)N1CCN(Cc2cc(=O)oc3ccc(Cl)cc23)CC1	0.3	73*	56*	-5	3	0.4
Cc1cccc(-c2nnc(-c3cccc(NC(=O)Cc4cccs4)c3)o2)c1	0.3	72*	65*	26	81*	0.4
Cn1ncc(Cl)c1C(=O)NC(=S)Nc1sc2c(c1C#N)CCCCC2	0.8	17	63*	-5	-4	0.4
Cc1cc(C)c(S(=O)(=O)NCc2cn3c(C)csc3n2)c(C)c1	0.5	51*	-21	-2	-12	1.2
Fc1ccccc1Cn1nnc(-c2ccc3c(c2)OCO3)n1	0.2	76*	58*	4	6	0.4
COC(=O)c1ccc(Oc2nc(Nc3ccc(C)c(C)c3)nc(N(C)C)n2)cc1	0.4	56*	71*	10	-1	0.3
CC(C)(Oc1ccc(Cl)cc1)C(=O)Nc1cccnc1	0.5	52*	25	3	-18	0.7
COc1ccc(NC(=O)COC(=O)c2ccc(N3CCCC3=O)cc2)cc1OC	0.8	20	0	11	12	1
Cc1cc(C)n(CCCNC(=O)c2ccc3c(c2)NC(=O)CS3)n1	1	1	12	3	-4	0.9
